Bioassay records (PubChem BioAssay)
Peg3 promoter: inhibitors of Peg3 promoter | 360,000 compounds, 1.7% hits | AID 588405 | inhibition, % at 20 µM | HeLa PEG-Prom luciferase reporter, luminescence, overnight;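 active = inhibition of at least 50% at 20 µM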
TROY signal inh: blocks TROY-dependent signaling in reporter cells; 360,000 compounds, 0.98% hits; Q293 LMP1-TROYcd NF-kB luciferase reporter, 4 h; inhibition, % at 10 µM;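 active = compounds whose plate-normalised and pattern-corrected inhibition of the luciferase reporter signal at the single screening dose is 50% or more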
HIF-2a block: inhibitors of HIF-2a; 786-0 RCC cells HIF-2a reporter, luciferase luminescence, overnight; inhibition, % at 18.8 µM; 360,000 compounds, 0.72% hits; AID 624352;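 active = inhibition of the luminescence signal of 40% or more relative to plate controls, in a single-dose primary screen at 18.75 µM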
TWEAK Fn14 block: TWEAK-Fn14 signaling inhibition; AID 1159606; inhibition, % at 10 µM; 360,000 compounds, 2% hits; TWEAK-stimulated Fn14 reporter cells, luciferase luminescence, 8 h; in the data active = inhibition above about 50%
CF NFkB block: inhibitors of cystic fibrosis induced NF-kB; KKLEB NF-kB-GFP reporter, PAF-induced, GFP fluorescence overnight; inhibition, % at 5 µM; 360,000 compounds, 0.86% hits; AID 588850;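 active = at least 50% inhibition at 5 µM, scaled per plate between neutral and stimulator controls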;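 note: PAF is a Pseudomonas aeruginosa culture filtrate used as stimulus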
KKLEB cytotox: reduces viability of KKLEB cystic fibrosis airway cells. 360,000 compounds, 0.36% hits. activity change (cytotoxicity), % at 5 µM. KKLEB CF airway cells viability, ATPlite luminescence, overnight; stronger effect = lower value; cells stimulated with P. aeruginosa culture filtrate. AID 602141;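 active = corrected activity change at or below -50% at 5 µM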
Mdm2 MdmX conf: confirmation of inhibitors of human Mdm2/MdmX interaction, set 2; shares compounds with HIF-2a block; SaOS-2 split-luciferase Mdm2/MdmX complementation, luminescence; inhibition, % at 8 µM; 740 compounds, 99% hits; AID 504601;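 active = mean inhibition of the luminescence signal across two replicates at or above 26 percent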
Target sequence (O15151 whole entry, looked up): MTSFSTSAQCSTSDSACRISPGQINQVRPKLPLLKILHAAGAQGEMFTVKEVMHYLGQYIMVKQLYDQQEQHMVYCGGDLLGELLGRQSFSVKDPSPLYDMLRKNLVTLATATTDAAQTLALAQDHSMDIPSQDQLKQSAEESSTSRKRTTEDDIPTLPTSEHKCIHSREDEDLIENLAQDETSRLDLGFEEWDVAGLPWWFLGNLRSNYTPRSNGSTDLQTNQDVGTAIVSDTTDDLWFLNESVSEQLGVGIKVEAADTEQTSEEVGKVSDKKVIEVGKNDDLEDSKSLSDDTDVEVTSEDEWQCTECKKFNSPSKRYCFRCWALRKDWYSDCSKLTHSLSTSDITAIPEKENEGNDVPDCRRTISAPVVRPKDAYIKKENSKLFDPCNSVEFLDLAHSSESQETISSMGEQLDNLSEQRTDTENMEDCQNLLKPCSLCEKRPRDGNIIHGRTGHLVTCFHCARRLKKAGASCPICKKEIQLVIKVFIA
Target sequence (Q00987 whole entry, looked up): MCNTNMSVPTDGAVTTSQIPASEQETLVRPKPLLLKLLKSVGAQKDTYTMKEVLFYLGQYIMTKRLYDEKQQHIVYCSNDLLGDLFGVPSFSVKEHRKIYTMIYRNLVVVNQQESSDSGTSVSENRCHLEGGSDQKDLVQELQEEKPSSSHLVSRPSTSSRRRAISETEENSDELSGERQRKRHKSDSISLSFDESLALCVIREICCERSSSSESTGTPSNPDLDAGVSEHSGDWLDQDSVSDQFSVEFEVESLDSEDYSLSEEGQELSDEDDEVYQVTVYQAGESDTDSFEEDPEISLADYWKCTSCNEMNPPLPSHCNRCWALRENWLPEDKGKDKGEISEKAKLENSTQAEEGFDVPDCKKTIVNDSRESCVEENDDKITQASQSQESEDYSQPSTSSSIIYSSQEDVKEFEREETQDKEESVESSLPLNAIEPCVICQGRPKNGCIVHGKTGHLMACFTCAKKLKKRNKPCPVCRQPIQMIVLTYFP
HIF-2a inh conf: confirmation of HIF-2a inhibitors | shares compounds with HIF-2a block | 786-0 RCC cells, HIF-2a luciferase reporter luminescence, overnight | inhibition, % at 18.8 µM | 1,800 compounds, 56% hits | AID 651580;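 active = mean inhibition across four replicates of at least 40 percent at the single tested concentration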
HIF-1a counter: HIF-1a inhibition counter-screen for HIF-2a hits; shares compounds with HIF-2a block; MiaPaCa-2 HIF-1a luciferase reporter, desferoxamine, overnight; inhibition, % at 18.8 µM; 1,800 compounds, 72% hits;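 active = mean inhibition of the reporter signal across four replicates at the single tested dose of 50% or more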
Of the large screens only hits and unclear results are named; the others gave an inactive call (follow-up assays come after a bar, where shown). Rows were chosen to be rich in hits. Some 4% of all compounds tested hit in one or more screens of this group.

Nc1nc(N)c2c(ccc3c2ccn3Cc2cccc([N+](=O)[O-])c2)n1	Peg3 promoter 99.8, HIF-2a block 89.1, TWEAK Fn14 block 79.2 | HIF-2a inh conf inactive | HIF-1a counter 104.6
COCCN(C(=O)COC(=O)c1ccccc1NCc1ccco1)c1c(N)n(Cc2ccccc2)c(=O)[nH]c1=O	none
O=C(N/N=C/c1ccccc1)C(=O)N/N=C/c1ccccc1	none
O=S(=O)(Nc1ccc(-n2cccc2)cc1)c1ccc(F)cc1	none
CCOc1ccc2nc(Cl)c(C3CC(c4ccco4)=NN3S(C)(=O)=O)cc2c1 (centres undefined)	TROY signal inh 57, HIF-2a block 45 | HIF-2a inh conf inactive | HIF-1a counter inactive
CC(=O)Nc1ccc(OS(=O)(=O)c2ccc(C)cc2C)cc1	HIF-2a block 80.4 | HIF-2a inh conf 87.7 | HIF-1a counter inactive
COc1c(C)cccc1C(=O)NCc1ccc2c(c1)OCO2	none
CC(/C=N/n1c(-c2cccnc2)n[nH]c1=S)=C\c1ccccc1	none
COc1ccc(C(=O)/C(=C\c2ccco2)N2C=CC=CC2=C(C#N)C#N)cc1	Peg3 promoter 104.5, HIF-2a block 96.0, CF NFkB block 93.7, KKLEB cytotox -87.1 | Mdm2 MdmX conf 100.2
COc1ccccc1N(CC(=O)Nc1ccccc1C)S(C)(=O)=O	none
COc1ccccc1NC(=O)C1CCN(S(C)(=O)=O)CC1	none
Clc1ccc2c(c1)-c1ccccc1C1=NCCN12	Peg3 promoter 110, HIF-2a block 45 | HIF-2a inh conf inactive | HIF-1a counter 104
O=C(O)COc1ccccc1/C=C1\C(=O)Nc2ccc(Br)cc21	none
COc1ccc(-n2nc3c(N4CCC(C(=O)NCc5ccccc5C)CC4)nnc(C)c3c2C)cc1	Peg3 promoter 103.5, HIF-2a block 90.6 | Mdm2 MdmX conf 102.7 | HIF-2a inh conf 64.7 | HIF-1a counter 96.4
CCOC(=O)c1c(O)c2cc(Cl)ccc2n(CC)c1=O	none
CC(OC(=O)CCCSc1nc2ccccc2s1)C(=O)NC(N)=O (centres undefined)	HIF-2a block 49.6 | HIF-2a inh conf 84.5 | HIF-1a counter 62.6
O=C(O)CCCCCCCC(=O)O	none
CC(C)(C)c1ccc(-c2cc(N)n[nH]2)cc1	HIF-2a block 87 | HIF-2a inh conf 95 | HIF-1a counter 74
COc1ccc(/C=C2\CN(Cc3ccccc3)C/C(=C\c3ccc(OC)c(O)c3)C2=O)cc1O	Peg3 promoter 101.6, CF NFkB block 99.7, KKLEB cytotox -68.7 | Mdm2 MdmX conf 101.7
O=C(Nc1nnc([C@H]2C[C@H](O)[C@@H](CO)O2)s1)c1ccccc1F	none
COc1ccc(-n2nnnc2S(=O)(=O)CC(=O)N2CCCCC2)cc1	Peg3 promoter 102.8, TROY signal inh 57.0, HIF-2a block 90.4, TWEAK Fn14 block 96.5, CF NFkB block 82.7, KKLEB cytotox -53.6 | HIF-2a inh conf inactive | HIF-1a counter inactive
COc1ccc(S(=O)(=O)N(C)C[C@H]2Oc3ncc(Br)cc3C(=O)N([C@@H](C)CO)C[C@@H]2C)cc1	none
COc1ccc(CNC(=O)C2CC(C)=CCC2C(=O)O)cc1 (centres undefined)	none
COCCNC(=O)c1cccc(OC2CCN(Cc3ccc(F)c(OC)c3)CC2)c1	none
COc1ccc(-c2csc3ncnc(Cl)c23)cc1	none
CC(=O)NC1(C(Cl)(Cl)Cl)Oc2ccccc2O1	HIF-2a block 47.0 | HIF-2a inh conf inactive | HIF-1a counter inactive
C#CC(=O)N(c1cc(OC)ccc1OC)C(C(=O)NC1CCCC1)c1cccs1 (centres undefined)	Peg3 promoter 107, HIF-2a block 92, CF NFkB block 97, KKLEB cytotox -97 | Mdm2 MdmX conf 103 | HIF-2a inh conf 99 | HIF-1a counter 105
O=C(Nc1ccn(Cc2c(F)c(F)cc(F)c2F)n1)c1ccc(COc2ccccc2Cl)cc1	none
c1cncc(CNCc2ccco2)c1	none
COc1ccc(C2=NOC(Cn3nc(-c4ccccc4)cc3C(=O)NCc3ccccc3OC)C2)cc1 (centres undefined)	none
N#Cc1ccsc1NC(=O)COC(=O)CCCSc1nc2ccccc2s1	HIF-2a block 63.9 | HIF-2a inh conf 69.2 | HIF-1a counter 52.7
S=C(Nc1ccccc1)Nc1ccc2cn[nH]c2c1	none
Cn1nnnc1Sc1ncnc2scc(-c3cccc4c3sc3ccccc34)c12	Peg3 promoter 97.6, HIF-2a block 62.4 | HIF-2a inh conf inactive | HIF-1a counter 102.4
Cc1nc(SCCC(=O)O)c2cc(-c3ccccc3)sc2n1	HIF-2a block 85 | HIF-2a inh conf 91 | HIF-1a counter inactive
Cc1ccc(S(=O)(=O)/C(=C/Cl)NC(=O)c2ccccc2)cc1	Peg3 promoter 81, HIF-2a block 41, TWEAK Fn14 block 77 | HIF-2a inh conf inactive | HIF-1a counter 68
C/C(=N\NC(=O)c1ccncc1)c1cccs1	none
CC(=O)N/N=C\c1cccc(OC/C=C/c2ccccc2)c1	HIF-2a block 48 | HIF-2a inh conf 56 | HIF-1a counter inactive
CCOC(=O)C1=C[C@@H](c2ccccc2)N(S(=O)(=O)c2ccc(C)cc2)[C@H]1c1ccccc1Cl	none
O=C(CCl)N(c1ccccc1)c1c[nH]c2ccccc12	Peg3 promoter 86, HIF-2a block 73, TWEAK Fn14 block 69, CF NFkB block 64, KKLEB cytotox -54 | Mdm2 MdmX conf 103 | HIF-2a inh conf 53 | HIF-1a counter 104
Cc1nc(N2CCOCC2)c2cc(-c3ccccc3)sc2n1	none
O=S(=O)(CS(=O)(=O)c1ccccc1)c1ccccc1	none
COc1ccc2c(c1)C1(Nc3ccccc3-c3nc4ccccc4n31)C(=O)N2C (centres undefined)	none | Mdm2 MdmX conf 94
COc1ccc(/C=c2/sc3n(c2=O)C(c2ccccc2OC)C2=C(N=3)c3ccccc3CC2)cc1O (centres undefined)	HIF-2a block 40.9 | HIF-2a inh conf inactive | HIF-1a counter 63.8
Cc1cc(C)c2sc(N(CCCN(C)C)C(=O)c3ccc(S(=O)(=O)N4CCc5ccccc5C4)cc3)nc2c1	Peg3 promoter 96, HIF-2a block 63, KKLEB cytotox -78 | HIF-2a inh conf 57 | HIF-1a counter 100
NC(=O)COC(=O)CCCSc1nc2ccccc2s1	HIF-2a block 56.7, TWEAK Fn14 block 54.0 | HIF-2a inh conf 76.1 | HIF-1a counter inactive
CC(=O)c1c(NCc2ccccc2)nc(=O)n(-c2ccccc2)c1C	none
